# Compound activity: PubChem, National Center for Advancing Translational Sciences (NCATS)
# Only some compounds are listed: those with a hit (about 19% of all), similar ones and a draw of the others.
# IL-1B inflam inh = qHTS for Inhibitors of Inflammasome Signaling: IL-1-beta AlphaLISA Primary Screen | THP-1 LPS/ATP IL-1B secretion, AlphaLISA, 16 h; stronger effect = lower value | 4.7% of 360,000 active | activity change, % at 57.5 µM; in the data active = activity change below about -50%; inconclusive = mostly about -30% to -49%
#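 THP-1 cells pretreated 1 hr with compounds (up to 57.5 uM final), then stimulated with LPS (250 ng/mL final) plus ATP (1.25 mM final); secreted IL-1B measured by AlphaLISA after 16 hr, decreased signal indicating inhibition.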
# HT1080 IDH1KD tx = qHTS for induction of synthetic lethality in tumor cells producing 2HG: qHTS for the HT-1080-IDH1KD cell line | Potency, µM (highest dose often 46.1 µM), without a hit: top-dose activity, negative = toxicity, hits mostly cytotoxic | 2% of 360,000 active | HT-1080 IDH1 knockdown viability, ATP luminescence, 48 h;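 note: potency is the fitted concentration of half-maximal effect; 0% = DMSO wells and -100% = cell-free medium wells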
#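 After a 2 h attachment period, IDH1KD HT-1080 cells took pin-transferred compound for 48 h at 37 °C; ATP-based luminescence after 10 min room-temperature reagent incubation reported viability.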
# TDP1 cell CPT = qHTS for Inhibitors of human tyrosyl-DNA phosphodiesterase 1 (TDP1): qHTS in cells in presence of CPT; 12% of 420,000 active; Potency, µM (highest dose often 46.2 µM), inactives show top-dose activity change, negative = growth inhibition, most hits filed as inhibitors; chicken DT40 Tdp1-/-;hTDP1 cells + 20 nM CPT, ATP luminescence, 48 h; AID 686979, 2013; note: potency is the fitted concentration of half-maximal effect; nearly all actives have a fitted effect of over 55% in size
#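 Cell growth measured by CellTiter-Glo luminescence after a minimum 48 h, 37 C compound exposure with 20 nM CPT in Tdp1-knockout DT40 cells stably expressing hTDP1, seeded 400/well; qHTS titration format.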
# HT1080NT lethal = qHTS for induction of synthetic lethality in tumor cells producing 2HG: qHTS for the HT-1080-NT fibrosarcoma cell line. HT-1080-NT fibrosarcoma viability, CellTiter-Glo ATP luminescence, 48 h. Potency, µM (doses to about 46.1 µM), without a hit: at the top dose activity, negative = less viability, actives largely listed as cytotoxic. 1.6% of 360,000 active. AID 686970, 2013;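 note: NT is the 2HG producing partner of a matched IDH1 knockdown line; potency is the fitted concentration of half-maximal effect; 0% = DMSO-treated cells and -100% = media-only wells without cells; nearly all actives have a fitted effect of over 55% in size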
#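 Toxicity toward the 2HG-producing NT line was scored as %Activity, normalised to DMSO and no-cell wells, from CellTiter-Glo luminescence after 48 hours' treatment.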
# TDP1 cell noCPT = qHTS for Inhibitors of human tyrosyl-DNA phosphodiesterase 1 (TDP1): qHTS in cells in absence of CPT; Potency, µM (series often up to 46.2 µM), for the others: at the highest dose activity change, negative = growth inhibition, hits mostly inhibitors; DT40 Tdp1-/- hTDP1 cells, no CPT, ATP luminescence, 48 h; 15% of 420,000 active; AID 686978, 2013; note: potency is the fitted concentration of half-maximal effect; nearly all actives have a fitted effect of over 55% in size
#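 Compound effects on proliferation are scored in DT40 Tdp1-/-;hTDP1 cells in the absence of CPT. ATP levels (CellTiter-Glo luminescence) are recorded after a ≥48 hr, 37 °C incubation.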
# The depositor's hits bear a star; ? = inconclusive; . = no result given. Unless noted, calls come from the whole dose curve; as a rule, active = well fitted curve in the direction sought with a large enough effect; inconclusive = small, poorly fitted or top-dose-only effect, or another doubt; inactive = no such curve, though single readings can be large; an effect the other way counts as inactive or inconclusive. Unless noted, % is set by controls: 0 for no effect and ±100 for the full control effect.
SMILES,IL-1B inflam inh,HT1080 IDH1KD tx,TDP1 cell CPT,HT1080NT lethal,TDP1 cell noCPT
CN(C)c1ccc(C=C2C=C(c3ccccc3)OC2=O)cc1,-13,-2%,18µM*,-5%,10µM*
O=c1cc(/C=C/c2c(F)cccc2Cl)[nH]c2ccccc12,18,18%,?,16%,?
CC(=O)Oc1cc(O)c2c(=O)c(OC(C)=O)c(-c3ccc(OC(C)=O)c(OC(C)=O)c3)oc2c1,63,-7%,?,-6%,21µM*
CCCCc1ccc(NC(=S)N2CCC(O)CC2)cc1,18,-1%,10%,-12%,0%
COc1ccc(CNC(=O)Cn2nc(C(F)(F)F)c(Br)c2C)cc1,10,-3%,-19%,-1%,?
O=C(c1cnn2c(C(F)(F)F)cc(-c3ccccc3)nc12)N1CCCc2ccccc21,13,13%,?,7%,-4%
O=C(Cn1nnc(-c2ccccc2)n1)N/N=C/c1cc([N+](=O)[O-])ccc1O,41,3%,5.8µM*,-1%,4.1µM*
Cc1cc(C)n(-c2ncnc3c2oc2ccccc23)n1,-15,13%,?,20%,?
C[C@H](O)C#Cc1ccc2c(c1)O[C@@H](CN(C)Cc1ccc(-c3ccccc3)cc1)[C@H](C)CN([C@@H](C)CO)S2(=O)=O,?,21µM*,2.9µM*,?,3.7µM*
c1ccc(Nc2nc3ccccc3[nH]2)nc1,-80*,-9%,?,1%,?
CC(=O)c1ccc(N2CCN(C(=O)/C=C/c3ccc(S(=O)(=O)NCc4ccco4)cc3)CC2)cc1,1,-24%,21µM*,1%,21µM*
Cc1ccc(CSc2c(C)cnc3c2c(=O)n(C)c(=O)n3C)cc1,.,.,23µM*,.,?
Cc1ccc(N2CC(NC(=O)C(=O)c3c[nH]c4ccccc34)CC2=O)cc1C (configuration not stated),24,-6%,-8%,-3%,-15%
O=C(NC(Cc1ccccc1)c1nc2ccccc2[nH]1)c1ccc(Cl)c([N+](=O)[O-])c1 (configuration not stated),-165*,?,10µM*,21µM*,23µM*
O=c1c2cnn(-c3ccc(F)cc3)c2ncn1Cc1ccccc1Cl,.,.,-14%,.,-20%
COc1ccc(Cc2nn3c(-c4cc(OC)c(OC)c(OC)c4)nnc3s2)cc1,-12,5%,?,-5%,?
Cc1cc(C)c2c(c1)N[C@H](c1cccs1)[C@@H]1CCO[C@H]21,-15,9%,-21%,9%,?
COc1cc(OC)cc(C(=O)NCCCCc2ccccc2)c1,10,-9%,?,-20%,13µM*
Cc1ccc(-n2ncc(C(=O)NCCN3CCc4ccccc4C3)c2C2CCN(C(=O)OC(C)(C)C)CC2)cc1C,.,.,16µM*,.,21µM*
Cc1c(C(=O)O)oc2c1-c1nn(Cc3ccc(Cl)cc3)cc1CC2,.,.,12%,.,-9%
O=S(=O)(Nc1cccc(-c2nc3cccnc3s2)c1)c1cccs1,43,0%,-18%,13%,?
O=C(CSc1nnc2ccc3ccccc3n12)Nc1ccccc1Cl,.,.,?,.,18µM*
COc1ccc(C(=O)NCc2ccc3c(c2)CCN3C(=O)c2ccccc2)cc1,.,.,23µM*,.,23µM*
